Screening results deposited in PubChem BioAssay by National Center for Advancing Translational Sciences (NCATS).
Compounds with a hit are over-represented: about 2.3% of the library has one in this group of screens.
TRPV1 potentiator = enhances activation of the human vanilloid receptor TRPV1; Q8NER1; TRPV1-expressing cells, Fluo-8 calcium influx, capsaicin EC20 potentiation; potentiation, % at 8.33 µM; hit rate 0.02% among 320,000; in the data active = potentiation above about 80%; inconclusive = between about 30% and that limit
Target sequence (Q8NER1 whole entry, looked up): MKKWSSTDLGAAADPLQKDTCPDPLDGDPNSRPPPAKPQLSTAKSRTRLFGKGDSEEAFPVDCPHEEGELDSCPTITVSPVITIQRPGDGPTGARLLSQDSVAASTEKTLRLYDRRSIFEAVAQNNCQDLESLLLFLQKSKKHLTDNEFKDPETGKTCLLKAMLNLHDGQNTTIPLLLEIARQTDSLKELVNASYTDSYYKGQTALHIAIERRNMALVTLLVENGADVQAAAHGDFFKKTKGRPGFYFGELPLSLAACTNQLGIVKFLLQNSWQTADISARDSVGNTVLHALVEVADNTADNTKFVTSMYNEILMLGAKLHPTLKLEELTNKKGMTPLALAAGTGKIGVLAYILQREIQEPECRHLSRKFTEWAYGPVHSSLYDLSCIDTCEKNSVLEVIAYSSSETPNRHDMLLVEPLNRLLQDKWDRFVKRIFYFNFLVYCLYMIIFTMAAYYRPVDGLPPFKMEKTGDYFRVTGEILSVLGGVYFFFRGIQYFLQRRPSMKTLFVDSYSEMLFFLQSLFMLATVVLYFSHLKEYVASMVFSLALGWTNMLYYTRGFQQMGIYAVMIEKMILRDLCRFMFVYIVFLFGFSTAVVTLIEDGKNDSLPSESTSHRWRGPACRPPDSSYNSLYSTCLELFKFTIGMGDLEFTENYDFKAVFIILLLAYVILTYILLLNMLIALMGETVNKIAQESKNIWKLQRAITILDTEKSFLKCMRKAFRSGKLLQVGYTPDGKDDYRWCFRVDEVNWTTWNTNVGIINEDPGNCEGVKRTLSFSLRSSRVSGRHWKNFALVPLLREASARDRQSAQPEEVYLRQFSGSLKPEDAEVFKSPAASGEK
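Cells expressing TRPV1 were dye-loaded with Fluo-8 and read kinetically: 10 s baseline, 3 min after compound (agonist portion), then 2 min after EC20 capsaicin (allosteric enhancer portion). Calcium-bound dye fluorescence at 480/520 nm.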
FUS yeast rescue = FUS proteinopathy suppression in yeast; S. cerevisiae FUS-expressing, growth rescue, OD600, 24 h; Potency, µM (doses to about 76.6 µM), hits mostly activators; hit rate 0.24% among 390,000; note: nearly all actives have a fitted effect of over 55% in size
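Quantitative HTS measuring growth restoration of FUS-toxic yeast. Galactose-induced cells (OD 0.005) were exposed 24hr at 30C to compounds at several concentrations, then absorbance at 600 nm was recorded.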
TRPV1 agonist = agonists of human vanilloid receptor 1 (TRPV1) | activation, % at 8.33 µM | hit rate 0.19% among 320,000 | TRPV1-expressing cells, Fluo-8 calcium influx, agonist mode | Q8NER1; in the data active = activation above about 80%; inconclusive = between about 30% and that limit
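Cells expressing TRPV1 were dye-loaded with Fluo-8 and read kinetically: 10 s baseline, 3 min after compound (agonist portion), then 2 min after EC20 capsaicin (allosteric enhancer portion). Calcium-bound dye fluorescence at 480/520 nm.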
Giardia kill = kills Giardia lamblia; Giardia lamblia trophozoite viability; activity change, % at 7.66 µM, hits read low; hit rate 0.15% among 340,000; AID 540267; in the data active = activity change below about -80%; inconclusive = between about -30% and that limit;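 note: parasites exposed to compound for two days anaerobically before the ATP read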
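Luminescence from cellular ATP indicates surviving trophozoites (100 cells/well) following 48 hrs anaerobic compound treatment at 37 deg C; signal develops 15-30 min at room temperature.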
ELG1 DNA repair = ELG1-dependent DNA repair inhibition; HEK293T ELG1-luciferase reporter, luminescence, 16 h; DNA damage induced by 5-fluorouridine; Potency, µM (titrated, usually from 46.1 µM), most hits filed as inhibitors; hit rate 2.3% among 330,000; AID 504467; note: nearly all actives have a fitted effect of over 55% in size
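5-Fluorouridine DNA damage + compound/DMSO, 2,000 cells/well, 16 h, 37 °C/5% CO2. ONE-Glo, 30 min RT, luminescence. Readout = decrease in reporter signal.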
Numbers stand for hits; - = inactive; ? = inconclusive; . = no result given. Unless noted, calls come from the whole dose curve; as a rule, active = well fitted curve in the direction sought with a large enough effect; inconclusive = small, poorly fitted or top-dose-only effect, or another doubt; inactive = no such curve, though single readings can be large; an effect the other way counts as inactive or inconclusive.

SMILES	TRPV1 potentiator	FUS yeast rescue	TRPV1 agonist	Giardia kill	ELG1 DNA repair
CC(=O)Nc1nc(C)c(-c2csc(Nc3cccc(C(C)=O)c3)n2)s1	-	-	-	-	5.8µM
Cc1ccc(-n2cnc3c(sc4nccc(N(C)C)c43)c2=O)cc1	-	-	-	-	10µM
O=C(CN1C(=O)c2cccnc2Oc2ccc(Cl)cc21)NCCCc1ccccc1	-	-	-	-	18.3µM
O=C(c1ccc(Oc2ccccc2)cc1)C1CCCN(C(=O)c2cnccn2)C1 (stereo not drawn)	-	-	-	-	21µM
CCc1cccc(C)c1NC(=O)c1cc(S(=O)(=O)N2CCN(c3ccccc3)CC2)ccc1F	.	-	.	.	.
CC(=O)c1c(C)[nH]c(C(=O)OCC(=O)Nc2cccc(S(=O)(=O)N(C)C)c2)c1C	-	-	-	-	13µM
CCCN(CCC)c1nc(-c2ccccn2)nc2ccccc12	-	-	-	?	?
COc1ccc(Cl)cc1NC(=O)c1cc(C)nc2c1c(C)nn2-c1ccccc1	.	-	.	.	.
COc1ccc(Cn2nnc3c(=O)[nH]c(C4CCCN(C(=O)c5ccc(C)cc5)C4)nc32)cc1 (stereo not drawn)	.	-	.	.	.
CCCn1c(=N)c(C(=O)NC(C)c2ccccc2)cc2c(=O)n3ccccc3nc21 (stereo not drawn)	.	-	.	.	.
CC(=O)c1c(C)[nH]c(C(=O)CN(C)CC(=O)Nc2ccccc2Cl)c1C	.	-	.	-	18.3µM
Cc1ccc(NC(=O)C2CCC(CNS(=O)(=O)c3csc(C(N)=O)c3)CC2)cc1Cl (stereo not drawn)	.	-	.	.	.
COc1cc(-c2nnc3n(CCc4ccccc4)c(=O)c4ccccc4n23)cc(OC)c1OC	-	-	-	-	21µM
CC(NC(=O)CCCn1c(=O)c2cccn2c2cccnc21)c1ccccc1 (stereo not drawn)	.	-	.	.	.
CN(C)c1ccc(CNc2nc(-c3ccco3)nn2S(C)(=O)=O)cc1	.	-	.	.	.
Cc1nc(-c2ccc(F)cc2)sc1CCNC(=O)c1cccs1	.	-	.	.	.
CCN(CC)C(=O)[C@H]1C[C@H](CC(=O)NCc2ccco2)C(=O)N2CCc3c([nH]c4cc(-c5ccco5)ccc34)[C@]12C	.	?	.	-	18.3µM
CCc1ccc(C(O)c2ncc(-c3ccc(C)cc3)[nH]2)cc1 (stereo not drawn)	.	-	.	.	.
COc1cc(OC)cc(C(=O)Nc2cccc(NC(C)=O)c2)c1	-	-	-	-	-
COc1ccccc1Nc1nc(NCc2ccco2)nc(N)c1[N+](=O)[O-]	.	-	.	-	18µM
O=C(O)CCCCCN1C(=O)C(O)=C(C(=O)/C=C/c2ccccc2)C1c1ccc2c(c1)OCO2 (stereo not drawn)	-	35.5µM	-	-	-
COc1ccccc1NC(=O)Cn1nnc(-c2ccccc2NS(=O)(=O)c2ccccc2)n1	-	.	-	-	?
COc1ccc(CCNc2nc(-c3sc(C)nc3C)cs2)cc1OC	-	-	-	-	18.4µM
Cc1cc[n+](C2=C([O-])c3ccccc3C(=O)/C2=N\S(=O)(=O)c2cccs2)cc1C	?	-	-	-	23µM
CCN(CC)C(=O)[C@H]1CC(CC(=O)NCC23CC4CC(CC(C4)C2)C3)C(=O)N2CCc3c([nH]c4ccc(OC)cc34)[C@]12C (stereo partly drawn)	.	?	.	?	23.1µM
SMILES	TRPV1 potentiator	FUS yeast rescue	TRPV1 agonist	Giardia kill	ELG1 DNA repair
COc1cccc(CCNC(=O)Cn2c(-c3cccs3)cc3ccccc32)c1	.	-	.	.	.
Cc1nc(N2CCN(c3ccccn3)CC2)c2c(C)c(C(=O)Nc3ccc(F)cc3Cl)sc2n1	-	-	-	-	?
COc1cc2c(cc1OC)CN(C(=O)/C=C/c1ccccc1[N+](=O)[O-])CC2	-	-	-	-	13µM
CCCC1OC2C[C@@H]3[C@H]4CCC5=CC(=O)C=C[C@]5(C)[C@H]4C(O)C[C@]3(C)[C@]2(C(=O)CO)O1 (stereo partly drawn)	.	.	.	-	.
O=C(Nc1cc(S(=O)(=O)N2CCOCC2)ccc1N1CCOCC1)c1cc2c(s1)CCC2	-	-	-	-	?
CCN(CC(=O)Nc1cc(S(=O)(=O)N2CCOCC2)ccc1Cl)Cc1ccccc1	-	-	-	-	18µM
CC(=O)c1c(C)[nH]c(C(=O)OCc2ccc(Br)cc2)c1C	-	-	-	-	18.3µM
O=C(N/N=C/c1cccnc1)c1cc(-c2ccc(Br)cc2)nc2ccccc12	-	-	-	-	13µM
COc1ccccc1CN1COc2ccc3c(oc(=O)c4ccccc43)c2C1	.	-	.	.	.
Cn1c(=O)c2c(nc(NC3CCCCC3)n2CC(=O)C23CC4CC(CC(C4)C2)C3)n(C)c1=O	-	-	-	-	7.31µM
Cc1ccccc1C(=O)N/N=C/c1ccc([N+](=O)[O-])s1	-	-	-	?	?
CC(=O)c1cccc(NC(=O)c2cc(S(=O)(=O)N3CCCCC3)ccc2N2CCOCC2)c1	.	-	.	.	.
O=C1C(Cl)=C(NCCc2ccccc2)C(=O)c2ccccc21	.	-	.	-	.
CC(=O)N1c2ccc(S(=O)(=O)N3CCC(C(=O)NCc4ccc(C)cc4)CC3)cc2CC1C (stereo not drawn)	-	-	-	-	?
Cc1ccnn1CC(=O)N/N=C/c1ccc([N+](=O)[O-])s1	-	-	-	-95.9	13µM
Cc1ccc(COC[C@H](CC(C)C)N2CCN(C(=O)c3cccc(C(F)(F)F)c3)CCC2=O)cc1	.	4.47µM	.	.	.
O=C(c1ccc(Br)o1)N1CCN(C/C=C/c2ccccc2)CC1	-	-	-	-	-
O=C(c1ccc(Cl)c(S(=O)(=O)N2CCCCCC2)c1)N1CCN(c2ccccc2O)CC1	-	-	-	-	16µM
CNC(=S)N1N=C(c2ccc(C)cc2)CC1c1ccc(Br)cc1 (stereo not drawn)	-	-	-	-	?
Cc1cccc(CN2C(=O)/C(=C\c3ccc(C(=O)NCCN4CCOCC4)cc3)Sc3ccccc32)c1	-	-	-	-	21µM
COc1ccc(CCN2C(=O)C(Oc3ccccc3C)C2c2ccc3c(c2)OCO3)cc1OC (stereo not drawn)	-	-	-	-	?
O=C(O)CC(SCC(=O)Nc1ccc(Cl)c(S(=O)(=O)N2CCOCC2)c1)C(=O)O (stereo not drawn)	-	-	-	-	?
O=C1CN(C(=O)c2ccc(Br)o2)C(c2ccccc2)c2cc(F)ccc2N1 (stereo not drawn)	-	-	-	-	18µM
C[C@]12c3[nH]c4ccccc4c3CCN1C(=O)C(CC(=O)NCC13CC4CC(CC(C4)C1)C3)C[C@@H]2C(=O)N1CCCCC1 (stereo partly drawn)	.	?	.	-	?
CC1CCC(C(C)C)C(OC(=O)C[n+]2cc(-c3ccc(Cl)cc3)n3c2CCC3)C1 (stereo not drawn)	-	-	-	-	?
SMILES	TRPV1 potentiator	FUS yeast rescue	TRPV1 agonist	Giardia kill	ELG1 DNA repair
CC(C)CNC(=O)COC(=O)c1cncc(Br)c1	-	4.47µM	-	-	-
CC[n+]1c(/C=C/N(C)c2ccccc2)n(-c2ccccc2)c2ccc(-c3nc4ccccc4s3)cc21	-	-	-	-	4.11µM
CCS(=O)(=O)N1CCC(c2nc(-c3ccc(C)cc3)no2)CC1	-	-	-	-	?
COc1c(C)cc(S(=O)(=O)NCCc2c(C)[nH]c3ccccc23)c(C)c1C	.	-	.	.	.
O=C(CN1CCCCCCC1)N/N=C/c1ccc([N+](=O)[O-])o1	-	-	-	?	-
Cc1cc(/C=C2\SC(=Nc3ccccc3)NC2=O)c(C)n1-c1ccc(S(N)(=O)=O)cc1	-	?	-	-	11µM
